Source: PubChem
p53 reactivator: mutant p53 re-activation in reporter cells. H1299 p53-A138V BP100-luciferase reporter, luminescence, 24 h. Potency, µM (titrated, usually from 92.2 µM), inactives show top-dose activity change, positive = activation, actives largely listed as activators. actives 0.063% (n = 320,000). AID 504706; also: potency is read from the fitted curve at half-maximal effect; % of control where 0% means no effect; nearly all actives have a fitted effect of over 45% in size
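H1299 (p53-null), stable ts p53-A138V + BP100-Luc; 1000 cells/well, Opti-MEM/10% FBS; cpd 4 pt, 1:5; 24 h, 37 deg C, 5% CO2; detection reagent 10 min RT; luminescence.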
Tb PFK inh: blocks T. brucei phosphofructokinase | AID 485367 | Potency, µM (series often up to 57.5 µM), inactives show at the top dose activity, negative = inhibition, actives largely listed as inhibitors | actives 0.17% (n = 330,000) | T. brucei PFK, ADP-Glo luminescence | O15648;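 also: potency is read from the fitted curve at half-maximal effect; 0% = uninhibited 1x PFK enzyme wells and -100% = no-enzyme wells; nearly all actives have a fitted effect of over 60% in size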
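1.25 nM PFK with 0.5 mM F6P and 0.1 mM ATP in 0.1 M TEA pH 8.0, 5 mM MgCl2, incubated 45 min at room temperature; ADP measured by ADP-Glo luminescence; compounds titrated up to 57 uM.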
gsp antag: gsp mutant antagonism; gsp-mutant cells, cAMP HTRF, 30 min; Potency, µM (titrated, usually from 76.9 µM), without a hit: at the highest dose activity change, negative = inhibition, most hits filed as inhibitors; actives 0.4% (n = 340,000); AID 624288; calls by dose curve; cell line not stated here;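 also: intracellular cAMP measured with PDE inhibitor Ro 20-1724 present during compound exposure; potency is read from the fitted curve at half-maximal effect; % is scaled to controls: 0 for no effect and ±100 for the full control effect; nearly all actives have a fitted effect of over 65% in size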
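Cells, 2000/well, grown 16–24 h in DMEM 10% FBS with 0.5 mg/ml G418, then compounds plus […] (300 uM addition stock), 30 min at 37C. cAMP read by HTRF (cAMP-d2 and anti-cAMP antibody-K in lysis buffer) after 30 min RT.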
RXFP1 antag: RXFP1 (human) relaxin receptor antagonism. AID 1259400. Q9HBX9. HEK293-RXFP1, relaxin-stimulated cAMP HTRF, 30 min; stronger effect = lower value. actives 0.59% (n = 350,000). activity change, negative = inhibition, % at 57.5 µM;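 active = activity change of -60% or lower, but not beyond a set lower limit; inconclusive = change between -60% and -40%, or beyond the set limit; inactive = change above -40%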; also: % is scaled to controls: 0 for no effect and ±100 for the full control effect
Target sequence (Q9HBX9 whole entry, looked up): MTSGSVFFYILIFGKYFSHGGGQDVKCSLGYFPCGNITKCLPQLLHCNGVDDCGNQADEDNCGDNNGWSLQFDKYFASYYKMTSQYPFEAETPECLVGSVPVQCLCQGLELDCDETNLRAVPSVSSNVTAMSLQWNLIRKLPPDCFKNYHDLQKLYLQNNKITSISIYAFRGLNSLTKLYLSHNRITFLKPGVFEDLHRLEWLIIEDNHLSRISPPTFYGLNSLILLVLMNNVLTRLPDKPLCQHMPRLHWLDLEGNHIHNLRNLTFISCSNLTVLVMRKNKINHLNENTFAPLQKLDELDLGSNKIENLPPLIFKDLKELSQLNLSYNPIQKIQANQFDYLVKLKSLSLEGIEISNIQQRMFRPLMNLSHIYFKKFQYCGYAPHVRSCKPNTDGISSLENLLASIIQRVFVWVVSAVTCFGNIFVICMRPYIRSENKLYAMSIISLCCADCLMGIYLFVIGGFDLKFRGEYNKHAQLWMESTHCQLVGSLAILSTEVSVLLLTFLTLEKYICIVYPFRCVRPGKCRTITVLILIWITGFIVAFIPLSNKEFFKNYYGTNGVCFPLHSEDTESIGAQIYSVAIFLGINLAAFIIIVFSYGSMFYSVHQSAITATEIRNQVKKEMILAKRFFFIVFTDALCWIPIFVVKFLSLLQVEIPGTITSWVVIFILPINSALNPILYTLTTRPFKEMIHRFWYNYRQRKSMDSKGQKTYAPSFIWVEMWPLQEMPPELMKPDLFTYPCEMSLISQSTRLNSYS
gsp ag: gsp mutant agonism; gsp mutant cells, cAMP HTRF, 30 min; Potency, µM (series often up to 76.9 µM), for the others: at the highest dose activation (cAMP increase), actives largely listed as activators; actives 0.13% (n = 340,000); AID 624287; active = well fitted activation curve with a large enough effect; inconclusive = small, poorly fitted or top-dose-only effect, or another doubt; inactive = no such curve, though single readings can be large or run the other way; cell line not stated here;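 also: phosphodiesterase inhibitor Ro 20-1724 added with compounds to block cAMP breakdown; potency is read from the fitted curve at half-maximal effect; nearly all actives have a fitted effect of over 60% in size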
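Cells in DMEM/10% FBS with G418 were pretreated with compounds in DMSO plus […] (300 uM stock) for 30 min at 37C. cAMP was measured by HTRF (cAMP-d2 plus anti-cAMP antibody-K) after 30 min at room temperature.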
RXFP1 agonist: RXFP1 (human) receptor agonism; Potency, µM (series often up to 57.5 µM), inactives show top-dose activation, most hits filed as activators; Q9HBX9; actives 0.3% (n = 370,000); HEK293T-RXFP1 cAMP TR-FRET, 30 min; response scale: percent of porcine relaxin response, buffer zero; also: potency is read from the fitted curve at half-maximal effect; % is scaled to controls: 0 for no effect and ±100 for the full control effect; nearly all actives have a fitted effect of over 60% in size
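HEK293T cells stably expressing RXFP1 were pretreated with the PDE4 inhibitor Ro 20174, exposed to compounds for 30 min at 37C, lysed, and cAMP was read by TR-FRET. Data normalized to buffer (basal) and 29 nM porcine relaxin (100%).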
* hit, by the source's call; ? = inconclusive; nt = no result given; ! = not active in a repeat; [ ] = remark or other dose. Hits are enriched below; roughly 1.1% of the tested compounds scored in any of these assays. Unless noted, calls follow the shape of the dose curve; as a rule, active = well fitted curve in the direction sought with a large enough effect; inconclusive = small, poorly fitted or top-dose-only effect, or another doubt; inactive = no such curve, though single readings can be large; an effect the other way counts as inactive or inconclusive.

SMILES	p53 reactivator	Tb PFK inh	gsp antag	RXFP1 antag	gsp ag	RXFP1 agonist
Cc1ccc(NC(=O)c2cc(N3C(=O)C=CC3=O)ccc2N2CCOCC2)cc1Cl	-35%	?	18%	-71*	2%	-1%
CN(C)CC(CCC(CN(C)C)C(=O)c1ccccc1)C(=O)c1ccccc1 (stereo unspecified)	-13%	-3%	27%	-76*	-1%[15.4 µM]	1%
Cc1ccc(NC(=O)c2cc(N3C(=O)CCC3=O)ccc2N2CCOCC2)cc1	0%	1%	-11%	2	9%[15.4 µM]	-1%
Cc1nc(SCc2nc3ccccc3[nH]2)c2oc3ccccc3c2n1	-4%	-4%	6%	-10	-1%	8%
Cc1ccc(CN(Cc2ccco2)C(=O)c2cccc(C)c2)cc1	nt	nt	nt	-7	nt	-1%
CC(=O)c1c(C)[nH]c(C(=O)OCC(=O)Nc2ccc(C)cc2[N+](=O)[O-])c1C	-4%	-2%	?	-6	-18%	1%
O=C(NCc1cccnc1)C1CCN(S(=O)(=O)c2cccnc2)CC1	0%	-7%	0%[15.4 µM]	-5	30%	0%
C[C@H]1CN([C@@H](C)CO)C(=O)c2cccc(NC(=O)C3CC3)c2O[C@H]1CN(C)Cc1ccc(-c2ccccc2)cc1	-1%	4%	-17%	nt	?	nt
Cc1cccc(N2C(=O)CCSC23C(=O)N(Cc2ccc(F)cc2)c2ccccc23)c1 (stereo unspecified)	nt	nt	nt	-63*	nt	-2%
COc1ccccc1N1CCN(C(=O)c2ccc(CS(=O)c3ccccc3C)o2)CC1 (stereo unspecified)	nt	nt	nt	nt	nt	1%
COc1ccc(NC(=O)CN2CCN(c3ccc(C)cc3C)CC2)cc1	nt	3%	-2%	-28	-6%[15.4 µM]	0%
Cc1cccc(C)c1N1CCN(C(=O)c2ccc3c(c2)OCO3)CC1	-8%	-2%	-14%	-62*	2%[15.4 µM]	0%
c1ccc2scnc2c1	nt	nt	-5%	nt	nt	nt
O=C(COc1cccc(C(F)(F)F)c1)NCC(c1ccco1)N1CCCCC1 (stereo unspecified)	10%	-3%	5%	-61*	-4%[15.4 µM]	1%
O=[N+]([O-])c1ccccc1S(=O)(=O)Oc1ccccc1/C=N/n1cnnc1	5%	1%	8%	-4	-1%[15.4 µM]	1%
O=Cc1cc(Cl)ccc1OCCN1CCC(Cc2ccccc2)CC1	-43%	1%	0%	-109*	-15%	0%
O=C(Cc1ccc(S(=O)(=O)N2CCOCC2)s1)Nc1nc2c(s1)CCCC2	-22%	-15%	7.9µM*	-31	-38%	0%
O=c1c2c(-c3ccc([N+](=O)[O-])cc3)csc2nc2n1CCC2	-17%	-5%	10%	11	22µM*	?
COc1ccc(S(=O)(=O)N(C)CC(=O)Nc2ccc(F)cc2)cc1	nt	nt	5%	0	-34%	2%
CCOc1ccc2c(c1)C(=NNC(=O)c1ccncc1)c1cc(OCC)ccc1-2	40µM*	-3%	?	-20	2%[15.4 µM]	-3%
CCOC(=O)c1c(/N=C/N(C)C)sc(/C=N/Nc2ccccc2)c1-c1ccc(Cl)cc1	-15%	-1%	7%	1	13µM*	1%
O=c1[nH]c2ccccc2n1CCCN1CCCCC1	-1%	-5%	19%	-31	-2%[15.4 µM]	0%
CCCC[C@]12Cc3cc(C#N)ccc3C(O1)c1c(cc(C)n(-c3ccccc3)c1=O)O2	nt	2%[11.5 µM]	nt	nt	nt	0%[11.5 µM]
Cc1cc(C)cc(NS(=O)(=O)c2ccc3c(c2)c(=O)n(C)c(=O)n3C)c1	-10%	3%	1%	7	25µM*	26%
O=C(c1ccccc1F)N1c2ncnn2C2(CCCCC2)[C@@H]2CCCC[C@@H]21	nt	nt	nt	-8	nt	1%
SMILES	p53 reactivator	Tb PFK inh	gsp antag	RXFP1 antag	gsp ag	RXFP1 agonist
COc1cc(C2C(C(C)=O)=C(O)C(=O)N2CCN2CCOCC2)ccc1O (stereo unspecified)	0%	7%	4%	1	?	1%
Cc1sc2ncnc(N3CCC(C(=O)N(C)CC(=O)Nc4ccccc4Br)CC3)c2c1C	-20%	1%	35µM*	-37	-107%	6%
Brc1ccc(OCc2ccccc2)c(CNCc2ccncc2)c1	-2%	2%	?	-89*	-28%	-1%
Cc1ccc(NC(=O)Cn2cc(C(=O)C3CC3)c3ccccc32)cc1	-4%	1%	9%	-2	17%[15.4 µM]	10µM*!
CCn1c(SCC(=O)c2ccccc2)nc2sc3c(c2c1=O)CCN(C)C3	13%	-1%	-9%	-10	-19%[15.4 µM]	16%
COc1cc(C2C(C(=O)c3ccc(C)o3)=C(O)C(=O)N2CCN2CCOCC2)ccc1OCCC(C)C (stereo unspecified)	nt	2%	5%	8	38%[15.4 µM]	16µM*
COc1cnn(-c2ccc(Br)cc2)c(=O)c1SCc1ccccc1	?	-2%	?	nt	-8%	-7%
COc1ccc(N(C)C(=O)c2ccc3c(Cl)c4c(nc3c2)CCCC4)c(OC)c1	-20%	2%	?	-96*	-20%	2%
C(=N\Nc1nc2ccccc2[nH]1)/c1c[nH]c2ccccc12	25µM*	0%	40µM*	-26	4%[15.4 µM]	0%
CC(CCc1ccccc1)NC(=O)C1CCN(c2nnc(-n3cccc3)s2)CC1 (stereo unspecified)	6%	4%	-2%	nt	13µM*	-1%
O=C(CN1C(=O)c2ccccc2S1(=O)=O)NCc1c(F)cccc1F	-3%	4%	2%	-15	2%[15.4 µM]	1%
O=C(Nc1cccc(-c2cnc3ccccc3n2)c1)C1CC(=O)N(c2ccccc2)C1 (stereo unspecified)	10%	-3%	?	-73*	6%[15.4 µM]	1%
CCn1nc(C(=O)Nc2ccc(Cl)c(S(=O)(=O)N3CCOCC3)c2)c2ccccc2c1=O	-12%	0%	-2%	13	-18%[15.4 µM]	3%
COCCCNCCOCCOc1ccc(Cl)cc1C(C)(C)C	-25%	-6%	29%	-64*	-11%	1%
Cn1cccc1/C=N/n1c(-c2ccccc2)n[nH]c1=S	0%	-4%	?	7	-28%	2%
Cc1cccc(NC(=O)c2c(C)nc3ccccn23)c1	17%	-4%	-3%	0	-3%	-1%
COc1ccc(N2C(=O)C3CC(C)=C(C)CC3C2=O)c(OC)c1 (stereo unspecified)	1%	3%	11%	1	-13%	3%
